Measured values reported in PubChem BioAssay (NCATS).
Results filed as inconclusive are left out. Calls of active or inactive are those of the source. Unless noted, calls follow the shape of the dose curve; as a rule, active = well fitted curve in the direction sought with a large enough effect; inconclusive = small, poorly fitted or top-dose-only effect, or another doubt; inactive = no such curve, though single readings can be large; an effect the other way counts as inactive or inconclusive.

Legend:
[1] = biological target: Glucocorticoid receptor (Homo sapiens) (UniProt P04150); assay: qHTS assay for small molecule antagonists of glucocorticoid receptor signaling (AID 588533; active = well fitted inhibition curve with a large enough effect in the signal ratio, with a control signal flat, not every such curve was filed as active; the % refers to the signal ratio;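 also: cells stimulated with 2 nM dexamethasone as agonist; % is scaled to controls: 0 for no effect and ±100 for the full control effect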)
Outline: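 Antagonist-mode qHTS: compound titrations added to GRE-bla HeLa cells, then dexamethasone 2 nM final; 18 h, 37 C. CCF4 FRET fluorescence normalized to dexamethasone and DMSO; IC50 from Hill fit.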

[2] = qHTS assay for small molecule antagonists of peroxisome proliferator-activated receptor delta signaling (AID 588535; active = well fitted inhibition curve with a large enough effect in the signal ratio, with a control signal flat, not every such curve was filed as active; the % refers to the signal ratio;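 as to max response: cells co-treated with a PPAR-delta agonist as stimulator during compound exposure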); conditions: HEK293T PPARd-UAS-bla, beta-lactamase FRET ratio, 18 h; 460 nm channel
Outline: (§1)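 Reporter: UAS-bla under PPAR-delta response element, HEK293T host. Medium: 2% charcoal/dextran FBS. Dosing: titration, 18 hrs, 37 C. Detection: CCF4, 2 hrs RT, 405 ex/460 and 530 em.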

[3] = biological target: Peroxisome proliferator-activated receptor delta (Homo sapiens) (UniProt Q03181); assay: as above
Outline: as §1

[4] = biological target: Vitamin D3 receptor (Homo sapiens) (UniProt P11473); assay: qHTS assay for small molecule antagonists of vitamin D receptor signaling (AID 588541; calls by dose curve;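 also: receptor activated by calcitriol during compound treatment; series mostly up to about 77 µM; % is scaled to controls: 0 for no effect and ±100 for the full control effect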)
Outline: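 VDR-UAS-bla HEK293T cells (2000/well, 2% charcoal-stripped FBS) were treated with titrated compounds plus 1-alpha,25-dihydroxyvitamin D3 (50 nM or 3 nM final) for 16 h at 37 C. CCF4 beta-lactamase fluorescence was read; Hill fits gave IC50.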

[5] = biological target: Vitamin D3 receptor (Homo sapiens) (UniProt P11473); assay: qHTS assay for small molecule agonists of vitamin D receptor signaling (AID 588543; calls by dose curve;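 also: 0% = DMSO basal and 100% = reference agonist control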)
Outline: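 Measured: β-lactamase reporter activity (CCF4, 405 nm excitation, 460/530 nm emission) in HEK293T VDR-UAS-bla cells after 16 h compound exposure at 37 °C. Normalization against 50 nM 1α,25-dihydroxyvitamin D3 and DMSO; Hill-fit EC50.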

[6] = biological target: Thyroid hormone receptor beta (Homo sapiens) (UniProt P10828); assay: qHTS assay for small molecule agonists of thyroid hormone receptor beta signaling (AID 588545; calls by dose curve;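 also: 0% = DMSO only and 100% = 10 nM T3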)
Outline: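 Compounds were tested as agonists in TR-UAS-bla-GripTite HEK 293 cells. After 18 hrs at 37 C, CCF4 substrate was added and fluorescence read after 2 hrs at room temperature.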

[7] = qHTS assay for small molecule antagonists of retinoid X receptor alpha signaling (AID 588546; active = well fitted inhibition curve with a large enough effect in the signal ratio, with a control signal flat, not every such curve was filed as active; the % refers to the signal ratio;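 also: cells stimulated with 9-cis-retinoic acid as agonist; % is scaled to controls: 0 for no effect and ±100 for the full control effect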); conditions: HEK293T RXRa-UAS-bla, beta-lactamase ratio, antagonist mode; measured here: W530 green channel, cytotoxicity proxy
Outline: (§2)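 Beta-lactamase reporter inhibition, read as CCF4 fluorescence ratio (ex 405, em 460/530 nm) after 2 h at RT. HEK293T UAS-bla cells, 2500/well, were stimulated with 9-cis-RA at 500 or 100 nM final alongside test compound for 18 h at 37 C.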

[8] = biological target: Retinoic acid receptor RXR-alpha (Homo sapiens) (UniProt P19793); assay: as above; conditions: HEK293T RXRa-UAS-bla, beta-lactamase ratio, antagonist mode
Outline: as §2

[9] = biological target: Thyroid hormone receptor beta (Homo sapiens) (UniProt P10828); assay: qHTS assay for small molecule antagonists of thyroid hormone receptor beta signaling (AID 588547; active = well fitted inhibition curve with a large enough effect in the signal ratio, with a control signal flat, not every such curve was filed as active; the % refers to the signal ratio;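 also: cells stimulated with 0.4 nM T3 agonist during compound exposure; series mostly up to about 77 µM; % is scaled to controls: 0 for no effect and ±100 for the full control effect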); conditions: TR-UAS-bla HEK293, beta-lactamase ratio, antagonist mode, 18 h
Outline: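 TR-UAS-bla GripTite HEK293 cells in 2% charcoal/dextran FBS medium were preincubated 4 h at 37 C, given compound (0.59 nM to 92 uM) plus 0.4 nM T3 (final) for 18 h, then CCF4 for 2 h at RT; Hill fit gave IC50.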

[10] = qHTS assay for small molecule agonists of the antioxidant response element (ARE) signaling pathway (AID 651741; active = well fitted activation curve with a large enough effect in the signal ratio; the % refers to the signal ratio; also: % of control where 0% means no effect)
Outline: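 Compounds in DMSO are pinned onto HepG2 ARE-bla cells (2,000/well) that were preincubated 5 h; plates stay 16 h at 37 C, then beta-lactamase activity is detected with LiveBLAzer B/G substrate by fluorescence.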

[11] = qHTS assay for small molecule activators of the p53 signaling pathway (AID 651743; active = well fitted activation curve with a large enough effect in the signal ratio, not every such curve was filed as active; the % refers to the signal ratio; also: series mostly up to about 92 µM; % of control where 0% means no effect); conditions: HCT-116 p53RE-bla, beta-lactamase FRET ratio, 16 h; activation: stronger effect = higher value
Outline: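 Cell-based beta-lactamase reporter (p53 response elements, HCT-116 background). After a 5-hour preincubation, cells received compound for 16 hours at 37 C; substrate development ran 2 hours at room temperature.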

[12] = biological target: Peroxisome proliferator-activated receptor alpha (Homo sapiens) (UniProt Q07869); assay: qHTS assay for small molecule agonists of the peroxisome proliferator-activated receptor alpha (PPARalpha) signaling pathway (AID 651778); conditions: PathHunter PPARalpha complementation, chemiluminescence, 6 h; max response: stronger effect = higher value; also: % of control where 0% means no effect
Outline: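 Cells plated at 2,000/well and held overnight at 37 C, 5% CO2, then compound added by pin tool for 6 hr; after PathHunter detection reagent and 60 min at room temperature, chemiluminescence from enzyme complementation was read.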

[13] = qHTS assay for small molecule agonists of the antioxidant response element (ARE) signaling pathway measured by Nrf2-dependant transcriptional activity (AID 720636; active = well fitted curve in the direction sought with a large enough effect in the repeat runs; an effect the other way counts as inactive or inconclusive; also: % of control where 0% means no effect)
Outline: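 ARE-luc HepG2 cells carrying an Nrf2-responsive luciferase reporter were plated in medium with 1% dialyzed FBS, left 6 hr at 37 C to attach, then exposed to compound for 16 hr. Luciferase luminescence was read after ONE-Glo addition.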

[14] = qHTS assay for small molecule agonists of the antioxidant response element (ARE) signaling pathway measured by Nrf2-dependant transcriptional activity - cell viability counter screen (AID 720653; active = well fitted curve in the direction sought with a large enough effect in the repeat runs; an effect the other way counts as inactive or inconclusive; also: % is scaled to controls: 0 for no effect and ±100 for the full control effect); conditions: ARE-bla HepG2 viability, CellTiter-Glo ATP luminescence, 16 h; max response: stronger effect = lower value
Outline: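 ARE-bla HepG2 cells (2,000/well) rested 5 hrs at 37C/5% CO2, then exposed to compounds in DMSO for 16 hrs. Viability was read in the same wells as intracellular ATP by luminescence, 30 min at room temperature after reagent addition.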

[15] = qHTS assay for cell viability of HEK293 cells (AID 743288); conditions: ATP luminescence (CellTiter-Glo), 18 h; max response: stronger effect = lower value; also: % is scaled to controls: 0 for no effect and ±100 for the full control effect; nearly all actives have a fitted effect of over 50% in size
Outline: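 Luminescent ATP quantitation served as the viability read-out. Cells (parental HEK293, 2,000/well) received compounds after at least 5 h at 37 C and were exposed for 18 h before a 30 min room-temperature reagent step.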

[16] = qHTS assay for cell viability of the p53RE-bla HCT-116 cell line (AID 743292); also: % is scaled to controls: 0 for no effect and ±100 for the full control effect; nearly all actives have a fitted effect of over 55% in size
Outline: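 CellSensor p53RE-bla HCT-116 cells, 4,000/well, preincubated 5 h at 37 C, then exposed to compounds in DMSO for 16 h at 37 C. Viability read as CellTiter-Glo luminescence (intracellular ATP) after 30 min at room temperature.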

[17] = biological target: Nuclear receptor subfamily 1 group I member 2 (Rattus norvegicus) (UniProt Q9R1A7); assay: qHTS assay for small molecule activators of the rat pregnane X receptor (rPXR) signaling pathway (AID 651751; call rule not given here; also: 0% is about no effect); conditions: rPXR reporter cells, luciferase (One-Glo), 24 h
[18] = qHTS assay for small molecule activators of the human pregnane X receptor (PXR) signaling pathway (AID 720659; call rule not given here; also: 0% is about no effect)
[19] = biological target: Glucocorticoid receptor (Homo sapiens) (UniProt P04150); assay: qHTS assay for small molecule agonists of glucocorticoid receptor signaling (AID 588532; active = well fitted curve in the direction sought with a large enough effect in the signal ratio, with a control signal flat; the % refers to the signal ratio;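 also: 100% = dexamethasone at 0.1 µM and 0% = DMSO only wells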); conditions: HeLa MMTV-bla, beta-lactamase ratio, agonist, 18 h; stronger effect = higher value; percent of dexamethasone control, DMSO zero
Outline: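 MMTV-bla HeLa, beta-lactamase reporter; medium with 1% charcoal/dextran-stripped FBS; cpds up to 92 uM, 18 h, 37 C; CCF4 readout 460/530 nm; Hill fit → EC50, efficacy vs 0.1 uM dexamethasone = 100%.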

[20] = qHTS assay for small molecule agonists of retinoid X receptor alpha signaling (AID 588544; calls by dose curve;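 as to activation: 0% = DMSO basal wells and 100% = reference agonist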); conditions: HEK293T RXRa-UAS-bla, beta-lactamase reporter, 18 h; 530 nm emission
[21] = biological target: Retinoic acid receptor RXR-alpha (Homo sapiens) (UniProt P19793); assay: as above
[22] = qHTS assay for environmental chemicals that activate the Aryl hydrocarbon Receptor (AhR) signaling pathway (AID 651777); conditions: 1A2-DRE human hepatoma cells, luciferase, 24 h; activation: stronger effect = higher value; also: % of control where 0% means no effect; nearly all actives have a fitted effect of over 15% in size
Outline: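 Human hepatoma 1A2-DRE cells, stably carrying a dioxin response element and CYP1A2 promoter driving luciferase, were exposed to compounds for 24 hr at 37 C and 5% CO2. Luciferase signal was then read after 30 min One-Glo at room temperature.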

[23] = biological target: Peroxisome proliferator-activated receptor gamma (Homo sapiens) (UniProt P37231); assay: qHTS assay for small molecule antagonists of peroxisome proliferator-activated receptor gamma signaling (AID 588537; active = well fitted inhibition curve with a large enough effect in the signal ratio, with a control signal flat, not every such curve was filed as active; the % refers to the signal ratio;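 also: reporter cells co-stimulated with 50 nM rosiglitazone agonist during compound treatment; % of control where 0% means no effect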)
Outline: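 We seeded GeneBLAzer HEK293 reporter cells at 3000 per well, allowed 6-6.5 h attachment at 37 C, then co-treated with test compound titrations and 50 nM rosiglitazone overnight (16 h). Inhibition was quantified from 460/530 nm emission ratios.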

[24] = biological target: Peroxisome proliferator-activated receptor gamma (Homo sapiens) (UniProt P37231); assay: qHTS assay for small molecule agonists of peroxisome proliferator-activated receptor gamma signaling (AID 588536; active = well fitted curve in the direction sought with a large enough effect in the signal ratio, with a control signal flat, not every such curve was filed as active; the % refers to the signal ratio;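 also: 0% = DMSO basal wells and 100% = rosiglitazone at 2 µM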)
Outline: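 PPAR-gamma-UAS-bla HEK293 cells in medium with 1% charcoal/dextran-treated FBS were exposed to compounds for 16 h at 37 C. Beta-lactamase activity was read with CCF4 substrate (405 nm excitation, 460/530 nm emission).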

[25] = qHTS assay for small molecule activators of the nuclear factor-kappa B (NF-kB) signaling pathway (AID 651749; active = well fitted activation curve with a large enough effect in the signal ratio; the % refers to the signal ratio; also: series mostly up to about 77 µM; % of control where 0% means no effect); conditions: NF-kB-bla ME-180 cells, beta-lactamase FRET ratio, 16 h; activation: stronger effect = higher value
Outline: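 Screening used 2,000 ME-180 reporter cells per well exposed to pinned compound (23 nL) or DMSO; after 16 hr at 37C, beta-lactamase expression under NF-kB control was assessed through FRET.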

Chain of Retinoic acid receptor RXR-alpha (Homo sapiens) (P19793 whole entry, looked up): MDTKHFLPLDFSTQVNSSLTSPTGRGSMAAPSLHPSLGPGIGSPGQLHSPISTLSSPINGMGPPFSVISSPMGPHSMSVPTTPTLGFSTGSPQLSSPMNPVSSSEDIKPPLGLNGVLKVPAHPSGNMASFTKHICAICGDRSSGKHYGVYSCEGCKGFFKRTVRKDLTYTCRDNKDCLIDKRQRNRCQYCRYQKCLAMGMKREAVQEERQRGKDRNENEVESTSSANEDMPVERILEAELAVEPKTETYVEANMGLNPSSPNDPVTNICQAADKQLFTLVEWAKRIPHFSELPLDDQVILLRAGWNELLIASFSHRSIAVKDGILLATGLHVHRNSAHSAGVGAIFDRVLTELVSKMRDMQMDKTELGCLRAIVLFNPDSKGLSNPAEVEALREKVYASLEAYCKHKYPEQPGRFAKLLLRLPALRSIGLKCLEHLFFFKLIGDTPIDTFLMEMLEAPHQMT
Chain of Peroxisome proliferator-activated receptor gamma (Homo sapiens) (P37231 whole entry, looked up): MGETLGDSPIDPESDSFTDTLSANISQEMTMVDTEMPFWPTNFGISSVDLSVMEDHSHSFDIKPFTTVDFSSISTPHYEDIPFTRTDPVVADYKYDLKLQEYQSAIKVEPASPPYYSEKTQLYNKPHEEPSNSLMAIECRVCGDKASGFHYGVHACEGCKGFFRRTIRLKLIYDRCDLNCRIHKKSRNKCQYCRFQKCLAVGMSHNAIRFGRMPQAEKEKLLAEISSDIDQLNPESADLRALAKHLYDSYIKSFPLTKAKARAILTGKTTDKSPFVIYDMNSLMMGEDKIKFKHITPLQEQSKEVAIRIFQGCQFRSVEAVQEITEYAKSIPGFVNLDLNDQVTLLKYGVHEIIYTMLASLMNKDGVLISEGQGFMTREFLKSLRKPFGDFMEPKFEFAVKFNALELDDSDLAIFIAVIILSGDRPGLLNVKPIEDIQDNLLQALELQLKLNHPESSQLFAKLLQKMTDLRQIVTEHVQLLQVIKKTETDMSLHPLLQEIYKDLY
Chain of Peroxisome proliferator-activated receptor delta (Homo sapiens) (Q03181 whole entry, looked up): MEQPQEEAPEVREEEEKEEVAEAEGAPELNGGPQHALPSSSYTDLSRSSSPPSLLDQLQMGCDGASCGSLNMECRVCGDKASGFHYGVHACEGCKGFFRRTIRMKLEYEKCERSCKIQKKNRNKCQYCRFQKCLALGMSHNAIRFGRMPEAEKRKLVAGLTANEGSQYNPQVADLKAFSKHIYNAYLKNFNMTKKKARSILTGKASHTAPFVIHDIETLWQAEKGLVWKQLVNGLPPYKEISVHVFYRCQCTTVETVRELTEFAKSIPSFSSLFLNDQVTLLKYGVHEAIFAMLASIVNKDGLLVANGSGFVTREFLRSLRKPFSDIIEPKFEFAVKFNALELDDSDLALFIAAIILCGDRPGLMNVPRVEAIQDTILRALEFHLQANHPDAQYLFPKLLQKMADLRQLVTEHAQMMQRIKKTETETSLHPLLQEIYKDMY
Chain of Peroxisome proliferator-activated receptor alpha (Homo sapiens) (Q07869 whole entry, looked up): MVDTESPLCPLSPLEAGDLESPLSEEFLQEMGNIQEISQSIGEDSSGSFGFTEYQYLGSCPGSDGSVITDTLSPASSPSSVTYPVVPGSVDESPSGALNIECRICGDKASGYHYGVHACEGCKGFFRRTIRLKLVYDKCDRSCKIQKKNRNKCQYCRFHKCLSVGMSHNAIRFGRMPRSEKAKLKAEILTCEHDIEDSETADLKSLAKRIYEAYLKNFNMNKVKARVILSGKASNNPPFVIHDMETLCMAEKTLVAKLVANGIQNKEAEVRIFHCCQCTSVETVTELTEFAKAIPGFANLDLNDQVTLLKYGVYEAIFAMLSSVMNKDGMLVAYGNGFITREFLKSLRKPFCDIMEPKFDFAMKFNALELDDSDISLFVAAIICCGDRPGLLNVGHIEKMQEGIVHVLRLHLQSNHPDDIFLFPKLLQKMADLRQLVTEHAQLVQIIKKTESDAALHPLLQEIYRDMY
Chain of Vitamin D3 receptor (Homo sapiens) (P11473 whole entry, looked up): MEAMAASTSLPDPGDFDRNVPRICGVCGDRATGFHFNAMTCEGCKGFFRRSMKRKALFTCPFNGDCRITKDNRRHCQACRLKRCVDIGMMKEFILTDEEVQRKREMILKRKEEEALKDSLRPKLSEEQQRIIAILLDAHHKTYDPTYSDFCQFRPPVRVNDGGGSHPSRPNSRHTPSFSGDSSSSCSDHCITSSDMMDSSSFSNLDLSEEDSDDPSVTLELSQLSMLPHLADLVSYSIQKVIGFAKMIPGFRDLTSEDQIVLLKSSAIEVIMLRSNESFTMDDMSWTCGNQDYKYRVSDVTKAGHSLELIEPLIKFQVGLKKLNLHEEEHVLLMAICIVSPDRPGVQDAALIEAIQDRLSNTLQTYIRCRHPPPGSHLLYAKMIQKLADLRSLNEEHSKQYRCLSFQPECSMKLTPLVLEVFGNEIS
Chain of Thyroid hormone receptor beta (Homo sapiens) (P10828 whole entry, looked up): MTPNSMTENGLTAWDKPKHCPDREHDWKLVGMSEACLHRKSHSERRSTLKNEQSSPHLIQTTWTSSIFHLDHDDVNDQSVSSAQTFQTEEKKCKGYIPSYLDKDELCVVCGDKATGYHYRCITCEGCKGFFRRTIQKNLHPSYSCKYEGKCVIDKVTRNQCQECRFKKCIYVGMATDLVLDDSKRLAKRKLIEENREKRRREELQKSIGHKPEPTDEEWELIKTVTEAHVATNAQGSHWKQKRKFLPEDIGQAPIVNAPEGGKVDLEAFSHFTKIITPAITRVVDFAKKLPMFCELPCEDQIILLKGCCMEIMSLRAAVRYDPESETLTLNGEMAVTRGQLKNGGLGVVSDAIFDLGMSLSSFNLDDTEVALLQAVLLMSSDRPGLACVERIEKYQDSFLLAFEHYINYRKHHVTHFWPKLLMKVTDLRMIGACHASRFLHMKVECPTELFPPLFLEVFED
Chain of Glucocorticoid receptor (Homo sapiens) (P04150 whole entry, looked up): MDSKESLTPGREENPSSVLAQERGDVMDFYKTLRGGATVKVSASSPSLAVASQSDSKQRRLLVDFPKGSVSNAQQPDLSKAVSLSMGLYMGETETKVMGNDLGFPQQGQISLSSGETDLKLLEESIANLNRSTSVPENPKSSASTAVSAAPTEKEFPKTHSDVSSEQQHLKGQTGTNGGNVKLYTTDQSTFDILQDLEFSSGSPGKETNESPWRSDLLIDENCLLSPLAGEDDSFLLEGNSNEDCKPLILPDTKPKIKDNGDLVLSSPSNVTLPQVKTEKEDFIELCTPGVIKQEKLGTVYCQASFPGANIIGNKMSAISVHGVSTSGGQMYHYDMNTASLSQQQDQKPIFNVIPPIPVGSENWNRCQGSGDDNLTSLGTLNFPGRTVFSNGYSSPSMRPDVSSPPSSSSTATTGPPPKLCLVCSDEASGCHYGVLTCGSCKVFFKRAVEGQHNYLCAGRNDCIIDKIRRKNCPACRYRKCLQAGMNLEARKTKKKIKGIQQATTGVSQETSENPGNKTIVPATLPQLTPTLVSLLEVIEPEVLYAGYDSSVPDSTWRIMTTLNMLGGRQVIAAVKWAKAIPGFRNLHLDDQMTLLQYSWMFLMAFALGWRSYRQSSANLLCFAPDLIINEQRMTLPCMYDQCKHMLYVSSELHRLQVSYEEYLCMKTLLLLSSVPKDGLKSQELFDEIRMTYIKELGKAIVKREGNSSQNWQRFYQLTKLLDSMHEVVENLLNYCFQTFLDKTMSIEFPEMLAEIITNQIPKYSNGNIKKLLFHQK
Chain of Nuclear receptor subfamily 1 group I member 2 (Rattus norvegicus) (Q9R1A7 whole entry, looked up): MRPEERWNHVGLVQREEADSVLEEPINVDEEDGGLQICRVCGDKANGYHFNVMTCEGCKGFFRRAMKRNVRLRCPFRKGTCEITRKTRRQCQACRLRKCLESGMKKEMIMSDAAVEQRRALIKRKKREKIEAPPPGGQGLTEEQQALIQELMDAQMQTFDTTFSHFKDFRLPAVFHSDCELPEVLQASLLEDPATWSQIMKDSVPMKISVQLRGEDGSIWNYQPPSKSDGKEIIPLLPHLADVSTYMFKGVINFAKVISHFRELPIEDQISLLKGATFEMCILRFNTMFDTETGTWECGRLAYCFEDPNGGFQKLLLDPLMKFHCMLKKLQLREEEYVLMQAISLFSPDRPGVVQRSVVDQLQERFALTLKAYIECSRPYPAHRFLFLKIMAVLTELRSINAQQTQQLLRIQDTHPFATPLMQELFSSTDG

## Brc1ccc(Oc2ccc(Br)cc2)cc1
[1]
  Potency: inactive
[2]
  max response: 0.317%
[3]
  Potency: inactive
[4]
  Potency: inactive
[5]
  outcome: inactive
[6]
  Potency: inactive
[7]
  max response: -2.23%
[8]
  max response: 3.5% (inactive)
[9]
  activity change % (negative = inhibition): 11% (inactive)
[10]
  Potency: inactive
[11]
  activation: 0.901% (inactive)
[12]
  max response: 4.27% (inactive)
[13]
  Potency: inactive
[14]
  max response: -9.27% (inactive)
[15]
  max response: -10% (inactive)
[16]
  Potency: inactive
[17]
  max response: -1.1% (inactive)
[18]
  outcome: inactive

## COCCOCCOCCO
[19]
  activation: 2.13% (inactive)
[1]
  Potency: inactive
[2]
  max response: 7.14%
[3]
  Potency: inactive
[5]
  outcome: inactive
[20]
  max response: -11.8%
[21]
  Potency: inactive
[7]
  max response: -2.04%
[8]
  max response: 3.15% (inactive)
[11]
  activation: 13.1% (inactive)
[22]
  activation: -0.0316% (inactive)
[13]
  Potency: inactive
[14]
  max response: -1.82% (inactive)
[15]
  max response: -7% (inactive)
[16]
  Potency: inactive
[17]
  max response: 1.8% (inactive)
[18]
  outcome: inactive

## S=C(S)NCCNC(=S)S
[1]
  Potency: inactive
[23]
  Potency: inactive
[5]
  outcome: inactive
[6]
  Potency: inactive
[9]
  activity change % (negative = inhibition): -7.47% (inactive)
[22]
  activation: 0.998% (inactive)
[12]
  max response: 0.0068% (inactive)
[14]
  max response: -0.0675% (inactive)
[15]
  max response: -6.97% (inactive)
[16]
  Potency: inactive
[17]
  max response: -0.407% (inactive)

## OCCOCCOCCOCCOCCO
[2]
  max response: -16.8%
[3]
  Potency: inactive
[24]
  outcome: inactive
[4]
  Potency: inactive
[5]
  outcome: inactive
[20]
  max response: 5.49%
[21]
  Potency: inactive
[6]
  Potency: inactive
[7]
  max response: -8.78%
[8]
  max response: 0.858% (inactive)
[9]
  activity change % (negative = inhibition): -16.4% (inactive)
[10]
  Potency: inactive
[11]
  activation: 2.86% (inactive)
[12]
  max response: -1.15% (inactive)
[13]
  Potency: inactive
[14]
  max response: -9.49% (inactive)
[15]
  max response: -4.24% (inactive)
[16]
  Potency: inactive

## CCCCCCCCC(=O)O
[19]
  activation: 1.63% (inactive)
[1]
  Potency: inactive
[2]
  max response: -26.9%
[3]
  Potency: inactive
[20]
  max response: -21.9%
[21]
  Potency: inactive
[7]
  max response: -8.04%
[8]
  max response: -41.9% (inactive)
[9]
  activity change % (negative = inhibition): 3.07% (inactive)
[11]
  activation: 4.29% (inactive)
[22]
  activation: 2.74% (inactive)
[12]
  max response: 1.35% (inactive)
[13]
  Potency: inactive
[15]
  max response: -14.6% (inactive)
[16]
  Potency: inactive
[17]
  max response: -1.4% (inactive)
[18]
  outcome: inactive

## C=C(C)C(=O)OCCOCCOCCOC(=O)C(=C)C
[19]
  activation: 9.85% (inactive)
[1]
  Potency: inactive
[24]
  outcome: inactive
[23]
  Potency: inactive
[4]
  Potency: inactive
[5]
  outcome: inactive
[20]
  max response: 1.13%
[21]
  Potency: inactive
[6]
  Potency: inactive
[7]
  max response: 3.38%
[8]
  max response: 4.6% (inactive)
[9]
  activity change % (negative = inhibition): -12.3% (inactive)
[10]
  Potency: inactive
[11]
  activation: -4.46% (inactive)
[25]
  activation: -1.62% (inactive)
[12]
  max response: -0.929% (inactive)
[13]
  Potency: inactive
[14]
  max response: -16.9% (inactive)
[15]
  max response: -8.3% (inactive)
[16]
  Potency: inactive
[17]
  max response: -0.564% (inactive)
[18]
  outcome: inactive
